M1 antag = human CHRM1 antagonism. P11229. 1.3% of 360,000 active. inhibition, % at 3 µM. CHO-K1 hM1, Fluo-8 calcium fluorescence, ACh EC80 antagonist;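 active = percent inhibition above its own plate's cutoff, namely the mean of that plate's compound wells plus 3 SD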;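 also: peak over basal fluorescence ratio during 140 s after agonist addition; 0% = ACh EC80 plus DMSO and 100% = DMSO alone without agonist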
Target sequence (P11229 whole entry, looked up): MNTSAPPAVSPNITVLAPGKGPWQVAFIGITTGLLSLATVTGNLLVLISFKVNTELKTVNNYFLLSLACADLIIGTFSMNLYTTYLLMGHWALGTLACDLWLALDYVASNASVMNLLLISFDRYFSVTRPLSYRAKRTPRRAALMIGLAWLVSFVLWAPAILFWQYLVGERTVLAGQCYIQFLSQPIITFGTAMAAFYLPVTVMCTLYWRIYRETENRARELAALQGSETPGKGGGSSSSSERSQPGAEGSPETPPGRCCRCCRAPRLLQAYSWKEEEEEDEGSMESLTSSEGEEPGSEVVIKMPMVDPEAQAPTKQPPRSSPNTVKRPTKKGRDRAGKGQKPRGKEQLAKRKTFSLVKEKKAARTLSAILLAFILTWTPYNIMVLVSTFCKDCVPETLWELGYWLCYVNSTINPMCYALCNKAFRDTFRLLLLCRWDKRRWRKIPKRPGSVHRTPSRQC
M1 PAM = positive allosteric modulators of human M1 muscarinic receptor; AID 588819; activation, % at 3 µM; 0.088% of 360,000 active; CHO-K1 hM1, Fluo-8 calcium fluorescence, ACh EC20; 0% = ACh EC20, 100% = maximal ACh; in the data active = activation above about 19%, passing the limit was not always enough
M1 PAM parental = M1 PAM counterscreen hit in parental CHO-K1 cells | ATP EC20, Fluo-8 calcium fluorescence; 0% at ATP EC20, 100% at ATP max | activation, % at 3 µM | 0.02% of 360,000 active;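 active = activation above the run cutoff, the mean activation of all test compounds plus 3 SD, cut at about 40% in these data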;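 also: peak over basal fluorescence ratio in a 140 s read after ATP addition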
M1 ag = activates human CHRM1 receptor; AID 588814; 0.33% of 360,000 active; CHO-K1 hM1, Fluo-8 calcium fluorescence, agonist mode; 0% DMSO, 100% acetylcholine EC100; activation, % at 3 µM; P11229;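 active = activation above the run's mean compound activation plus 3 SD, cut at about 16% in these data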;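 also: peak over basal fluorescence ratio within a 140 s kinetic read after compound addition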
CHO-K1 Ca ag = M1 agonist counterscreen hit in parental CHO-K1 cells. Fluo-8 calcium fluorescence; scaled to maximal ATP response, vehicle zero. activation, % at 3 µM. 0.48% of 360,000 active. AID 602248; in the data active = activation above about 15%;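 also: untransfected CHO-K1 host cells lacking M1 receptor as counterscreen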
CHO-K1 Ca antag = counter-screen for M1 antagonists: effect in parental CHO-K1 cells; ATP-induced calcium, Fluo-8 fluorescence; inhibition, % at 3 µM; 0.6% of 360,000 active; AID 602250;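 active = inhibition above a per-plate cutoff, the plate's mean sample inhibition plus 3 SD, cut at about 24% in these data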;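 also: 0% = DMSO plus EC80 ATP and 100% = DMSO alone without ATP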
The depositor's hits bear a star; nt = not tested or not shown. The list is not random: actives were taken first. Their share in the collection is about 2.3%.

SMILES	M1 antag	M1 PAM	M1 PAM parental	M1 ag	CHO-K1 Ca ag	CHO-K1 Ca antag
CCNc1nc(-c2sc(NC(=O)C(C)(C)C)nc2C)c(-n2cc(-c3ccccc3)nn2)s1	nt	nt	-3.2	nt	12.8	20.9
Cn1ncc(Cl)c(Oc2ccc(Cl)cc2)c1=O	2.9	-4.4	17.3	-10.4	-0.2	-3.5
CSCCC(NC(=O)c1ccccc1Cl)C(=O)NCC1COc2ccccc2O1 (stereo not drawn)	31.2*	-12.7	-30.9	-1.6	0.0	15.9
CN(C)S(=O)(=O)c1ccc2c(c1)nc(CCC(=O)O)n2C	-2.3	4.4	5.4	-5.0	-0.1	4.3
NC(=O)Cc1ccc(C(=O)c2ccccc2F)s1	3.0	-8.7	-9.2	-2.5	0.1	25.3*
CC(=O)Nc1ccc(NC(=O)C2CCCN2S(=O)(=O)c2cccc3nsnc23)cc1 (stereo not drawn)	-5.3	9.3	4.8	-2.3	18.8*	2.1
c1ccc(COc2cccc(-c3cc4nc(NCCc5ccncc5)ccn4n3)c2)cc1	0.1	-1.7	-7.5	-0.1	2.0	10.7
COCCN(C(=O)c1ccco1)C(C(=O)NC1CCCC1)c1cccs1 (stereo not drawn)	-1.9	2.6	-6.3	-2.7	-0.1	24.7*
O=[N+]([O-])c1ccc(Oc2c(F)c(F)nc(N3CCCC3)c2F)cc1	27.8*	-12.5	-5.1	-4.8	11.1	13.3
COc1cc(-c2cc(C(=O)N(C)Cc3ccccc3)c3ccccc3n2)cc(OC)c1OC	22.5*	-11.2	-1.9	-5.1	4.8	6.5
c1ccc(C(c2ccccc2)c2noc(CN3CCN(C4CCCC4)CC3)n2)cc1	60.0*	-30.1	20.9	-13.5	15.3*	-3.6
CCCCCC#CCN1CCN(C23CC4CC(CC(C4)C2)C3)CC1	32.5	-14.7	19.1	-7.8	0.0	-19.6
Cc1c(Cl)cccc1NC(=O)[C@@H](NC(=O)c1ccccc1Cl)C(C)C	1.2	1.8	-14.3	-7.7	-0.4	24.1*
COc1ccc(Cn2c(=O)[nH]c3cc(OC)c(OC)cc3c2=O)cc1	9.0	-4.3	4.1	-0.8	5.9	-3.9
O=C(C1CCCN(S(=O)(=O)c2cccs2)C1)N1CCN(C2CCCCC2)CC1 (stereo not drawn)	17.3*	-17.1	-3.7	-9.6	0.5	-3.0
COc1cc(OC)c(-c2nc3ccccc3s2)cc1OC	-2.8	6.5	0.6	-4.0	-0.3	-8.6
Cc1cccc2c(N=NC(=O)c3ccc(NS(=O)(=O)c4cccs4)cc3)c(O)[nH]c12	37.3*	-23.8	8.0	-7.4	0.2	-15.2
O=C(Nc1nc(-c2ccccc2)cs1)c1ccc2c(=O)n3c(nc2c1)CCCCC3	33.3*	-27.1	7.8	-1.2	8.5	5.0
CCN1/C(=C/C(=O)c2ccco2)Sc2ccccc21	-11.4	9.2	10.4	-3.2	0.1	0.8
CCC(C#CCN1CCOCC1)(CC)OCCC#N	-9.0	8.2	16.3	-3.1	0.5	-17.6
CSCCC(NC(=O)c1ccc(Cl)cc1Cl)C(=O)NCc1ccccn1 (stereo not drawn)	-11.7	6.9	16.7	-2.8	0.1	35.4*
CCC(=O)N(Cc1cc(=O)[nH]c2ccccc12)c1ccccc1C	-6.3	10.0	-31.2	-2.3	-0.7	55.3*
CCOc1ccc(NC(=O)CN2CCN(C3c4ccccc4-c4ccccc43)CC2)cc1	0.7	0.0	2.2	-4.5	0.4	-4.4
COC(=O)[C@@]1(Sc2ccc(C)cc2)CC(=O)N(C(=O)c2ccccc2)[C@@H]1c1ccccc1	nt	nt	6.1	nt	4.3	-12.3
COc1ccccc1C1CCN(Cc2cccc([N+](=O)[O-])c2)CC1	35.3*	-22.3	-16.3	-8.3	0.0	-0.8
SMILES	M1 antag	M1 PAM	M1 PAM parental	M1 ag	CHO-K1 Ca ag	CHO-K1 Ca antag
O=C(Nc1cccc(C(=O)O)c1)/C(=C\c1cccc([N+](=O)[O-])c1)NC(=O)c1ccc(Br)cc1	60.9*	-21.1	6.6	-6.3	0.1	7.5
O=[N+]([O-])c1ccc(/C=C/C2=NN(c3ccccc3)C(c3ccco3)C2)cc1 (stereo not drawn)	25.5*	-13.3	-13.5	18.8*	20.3*	32.5*
CCN(CC)S(=O)(=O)c1cccc(C(=O)NCC(c2ccccc2)N(C)C)c1 (stereo not drawn)	55.0*	-35.8	-7.8	-15.3	0.3	-8.2
CCOC(=O)[C@]12CCC=C1N(Cc1ccc3c(c1)OCO3)C(=O)[C@H](CC(=O)NCc1ccc(C)o1)C2	nt	nt	8.2	nt	0.2	-1.4
Cc1ccccc1N1C(=O)CC(N(O)c2ccccc2)C1=O (stereo not drawn)	16.7	-4.2	-8.3	-2.8	0.2	16.8
COc1cccc(CN(C)C(=O)c2ccc(OCC(=O)Nc3cccc(C(F)(F)F)c3)c(OC)c2)c1	39.8*	-11.8	-25.0	0.5	12.1	18.5
Nc1ccc(-n2nncc2-c2ccc(Cl)cc2)cc1	-8.2	6.6	4.5	-3.5	17.2*	2.8
CC(C)(C)n1nnnc1C(c1ccccc1)N1CCN(C/C=C/c2ccccc2)CC1 (stereo not drawn)	62.6*	-23.9	16.4	-4.2	2.0	-14.0
CCOc1ccc(-c2ccc(C3=CC(=O)C[C@H](c4ccc(F)cc4)C3)cc2)cc1	15.1	-2.7	-5.8	1.0	0.5	17.4
O=C(CCn1c(SCC(=O)NCc2ccco2)nc2ccccc2c1=O)NCCc1ccccc1	-2.8	1.2	16.3	-2.6	3.4	-5.3
CC(=O)N1CCN(C(=O)c2[nH]c(C(F)(F)F)nc2-c2ccccc2)CC1	-24.3	3.3	8.3	-0.9	1.1	-9.7
Cc1cc(C(=O)Nc2ccc(Nc3ccccc3)cc2)ccc1[N+](=O)[O-]	-5.2	-2.0	2.7	-1.8	2.8	-6.9
CCCC#CCN1CCN(C23CC4CC(CC(C4)C2)C3)CC1	46.9*	-24.6	-0.8	-11.3	0.1	-5.9
CC1=CC(=O)C(Sc2ccc(C)cc2)=CC1=O	-5.2	8.8	4.0	-0.6	0.3	-2.0
O=C(CN1C(=O)c2ccccc2C1=O)C(O)CN1C(=O)c2ccccc2C1=O (stereo not drawn)	3.4	3.1	16.2	-5.3	0.6	-10.2
CCNC(=O)C1(C)CCN(C(=O)c2cccc3ccccc23)C1 (stereo not drawn)	-18.7	12.3	19.0	-0.5	0.7	-17.6
Cc1[nH][nH]c(=O)c1C(c1c(C)[nH][nH]c1=O)c1cn(Cc2ccc(Cl)c(Cl)c2)c2ccccc12	4.1	10.4	20.3	20.3*	1.0	0.2
O=C(c1ccccc1Cl)N1CCNCC1	20.4	-8.0	-8.4	-4.2	1.1	18.3
COc1ccc(C2C(C(=O)N3CCCC3)c3cc(OC)c(OC)cc3C(=O)N2C)cc1 (stereo not drawn)	-2.6	2.1	-8.4	-0.4	0.3	25.8*
C[C@@H]1CN([C@H](C)CO)C(=O)CCCn2nncc2CO[C@@H]1CN(C)S(=O)(=O)c1ccc2ccccc2c1	-1.1	0.2	-0.2	-7.1	0.3	-4.7
